Targets with a hit are over-represented here; the source holds about 7,900 in all. About 0.6% of all pairs of compound and target were hits. Values without a mark were called inactive.
Assays:
Experiment in all cases: log2 fold change, soluble protein after heating vs DMSO (PISA); higher = thermal stabilisation; K562 cells, 10 uM, 30 min; active = over 0.2 and 3.5 SD of the protein, either way, in both replicates (recomputed)
[1] = compound: NC(=O)Nc1cc(-c2cccc(F)c2)sc1C(=O)N[C@H]1CCCNC1
How it was run: (§1)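 K562 cells at 2×10^6 cells/mL were given 10 μM compound for 30 min. Aliquots then went through 3 min of heating across 48°C-58°C, were pooled, and were extracted in PBS with 0.5% NP-40 at 4°C, and the supernatant after 21,000xg for 90 min was quantified by TMTpro 16plex LC-MS/MS with channel sums equalised. Thermal stability relative to control samples, from duplicates, is given as log2 fold change.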

[2] = compound: NC(=O)c1cnc(N[C@@H]2CCCC[C@@H]2N)nc1Nc1cccc(-n2nccn2)c1
How it was run: as §1

[3] = compound: NC1(c2ccc(-c3nc4ccn5c(=O)[nH]nc5c4cc3-c3ccccc3)cc2)CCC1
How it was run: as §1

[4] = compound: NCC(=O)Nc1ccc(-n2nc(C(F)(F)F)cc2-c2ccc3c(ccc4ccccc43)c2)cc1
How it was run: as §1

entinostat = compound: Nc1ccccc1NC(=O)c1ccc(CNC(=O)OCc2cccnc2)cc1 [entinostat]
How it was run: as §1

vorinostat = compound: O=C(CCCCCCC(=O)Nc1ccccc1)NO [vorinostat]
How it was run: as §1

citarinostat = compound: O=C(CCCCCCNC(=O)c1cnc(N(c2ccccc2)c2ccccc2Cl)nc1)NO [citarinostat]
How it was run: as §1

silmitasertib = compound: O=C(O)c1ccc2c(c1)nc(Nc1cccc(Cl)c1)c1ccncc12 [silmitasertib]
How it was run: as §1

[5] = compound: O=C1NC(=O)C(c2cnc3ccccn23)=C1c1cn2c3c(cc(F)cc13)CN(C(=O)N1CCCCC1)CC2
How it was run: as §1

[6] = compound: c1cc(OCCN2CCCCC2)cc(-c2n[nH]c3ccc(-c4nnc[nH]4)cc23)c1
How it was run: as §1

entospletinib = compound: c1cn2cc(-c3ccc4cn[nH]c4c3)nc(Nc3ccc(N4CCOCC4)cc3)c2n1 [entospletinib]
How it was run: as §1

LRPPRC (UniProt P42704)
log2 fold change [1]: -0.249
log2 fold change [2]: -0.291
log2 fold change [3]: -0.676
log2 fold change [4]: -0.272
log2 fold change (entinostat): 0.479
log2 fold change (vorinostat): 0.289
log2 fold change (citarinostat): 0.203
log2 fold change (silmitasertib): 0.033
log2 fold change [5]: -0.383
log2 fold change [6]: -0.128
log2 fold change (entospletinib): 0.245

LMNB1 (UniProt P20700)
log2 fold change [1]: 0.094
log2 fold change [2]: -0.073
log2 fold change [3]: 0.078
log2 fold change [4]: -0.018
log2 fold change (entinostat): 0.024
log2 fold change (vorinostat): -0.029
log2 fold change (citarinostat): 0.033
log2 fold change (silmitasertib): 0.097
log2 fold change [5]: -0.105
log2 fold change [6]: -0.072
log2 fold change (entospletinib): -0.01

ILF3 isoform 7 (UniProt Q12906)
Chain of UniProt Q12906 (Q12906 whole entry, looked up): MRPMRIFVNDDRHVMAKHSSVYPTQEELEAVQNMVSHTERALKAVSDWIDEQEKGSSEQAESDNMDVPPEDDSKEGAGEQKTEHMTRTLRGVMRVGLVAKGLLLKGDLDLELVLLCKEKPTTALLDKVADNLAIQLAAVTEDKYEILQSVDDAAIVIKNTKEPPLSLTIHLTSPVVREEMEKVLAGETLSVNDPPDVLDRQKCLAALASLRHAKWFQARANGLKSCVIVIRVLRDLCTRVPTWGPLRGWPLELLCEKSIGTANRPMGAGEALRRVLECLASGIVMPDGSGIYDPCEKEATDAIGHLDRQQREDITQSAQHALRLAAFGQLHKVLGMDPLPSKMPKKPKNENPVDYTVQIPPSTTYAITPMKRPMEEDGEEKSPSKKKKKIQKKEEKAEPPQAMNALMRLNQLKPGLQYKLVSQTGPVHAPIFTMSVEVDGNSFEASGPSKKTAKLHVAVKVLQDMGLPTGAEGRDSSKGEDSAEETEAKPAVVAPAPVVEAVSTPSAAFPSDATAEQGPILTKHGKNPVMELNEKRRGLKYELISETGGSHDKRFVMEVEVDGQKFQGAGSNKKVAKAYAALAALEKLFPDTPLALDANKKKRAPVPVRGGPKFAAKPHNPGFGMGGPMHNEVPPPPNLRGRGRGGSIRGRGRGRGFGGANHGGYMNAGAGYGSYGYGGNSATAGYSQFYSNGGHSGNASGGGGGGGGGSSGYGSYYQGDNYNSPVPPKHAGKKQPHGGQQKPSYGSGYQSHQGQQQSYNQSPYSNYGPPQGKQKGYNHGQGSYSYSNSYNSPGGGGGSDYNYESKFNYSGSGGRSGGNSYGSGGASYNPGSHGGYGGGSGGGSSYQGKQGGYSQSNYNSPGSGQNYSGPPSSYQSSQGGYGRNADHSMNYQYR
log2 fold change [1]: -0.056
log2 fold change [2]: 0.055
log2 fold change [3]: 0.17
log2 fold change [4]: 0.107
log2 fold change (entinostat): -0.083
log2 fold change (vorinostat): -0.052
log2 fold change (citarinostat): -0.053
log2 fold change (silmitasertib): 0.189
log2 fold change [5]: 0.32
log2 fold change [6]: -0.105
log2 fold change (entospletinib): -0.034

MEAK7 (UniProt Q6P9B6)
log2 fold change [1]: -0.011
log2 fold change [2]: -0.117
log2 fold change [3]: -0.122
log2 fold change [4]: -0.025
log2 fold change (entinostat): 0.027
log2 fold change (vorinostat): 0.069
log2 fold change (citarinostat): 0.053
log2 fold change (silmitasertib): -0.028
log2 fold change [5]: -0.021
log2 fold change [6]: 0.016
log2 fold change (entospletinib): -0.06

MARCKSL1 (UniProt P49006)
Chain of UniProt P49006 (P49006 whole entry, looked up): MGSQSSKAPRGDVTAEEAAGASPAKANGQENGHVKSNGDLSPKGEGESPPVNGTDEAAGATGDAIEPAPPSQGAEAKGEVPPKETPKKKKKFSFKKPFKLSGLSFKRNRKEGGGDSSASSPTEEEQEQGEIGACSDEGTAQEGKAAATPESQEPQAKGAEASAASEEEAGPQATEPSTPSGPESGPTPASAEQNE
log2 fold change [1]: -0.02
log2 fold change [2]: 0.028
log2 fold change [3]: -0.01
log2 fold change [4]: 0.002
log2 fold change (entinostat): 0.075
log2 fold change (vorinostat): -0.062
log2 fold change (citarinostat): 0.162
log2 fold change (silmitasertib): -0.115
log2 fold change [5]: -0.035
log2 fold change [6]: 0.089
log2 fold change (entospletinib): -0.005

LTV1 (UniProt Q96GA3)
log2 fold change [1]: 0.006
log2 fold change [2]: 0.008
log2 fold change [3]: 0.003
log2 fold change [4]: 0.041
log2 fold change (entinostat): 0.034
log2 fold change (vorinostat): -0.005
log2 fold change (citarinostat): -0.038
log2 fold change (silmitasertib): 0.147
log2 fold change [5]: 0.132
log2 fold change [6]: -0.16
log2 fold change (entospletinib): 0.09

MAP2K2 (UniProt P36507)
log2 fold change [1]: 0
log2 fold change [2]: -0.042
log2 fold change [3]: -0.023
log2 fold change [4]: -0.003
log2 fold change (entinostat): 0.061
log2 fold change (vorinostat): 0.039
log2 fold change (citarinostat): -0.051
log2 fold change (silmitasertib): -0.098
log2 fold change [5]: -0.055
log2 fold change [6]: -0.018
log2 fold change (entospletinib): 0.021

KIF1B isoform 4 (UniProt O60333)
log2 fold change [1]: 0.043
log2 fold change [2]: -0.059
log2 fold change [3]: -0.16
log2 fold change [4]: -0.03
log2 fold change (entinostat): 0.011
log2 fold change (vorinostat): 0.063
log2 fold change (citarinostat): 0.054
log2 fold change (silmitasertib): 0.009
log2 fold change [5]: -0.037
log2 fold change [6]: -0.062
log2 fold change (entospletinib): -0.013

MAP2K3 isoform 3 (UniProt P46734)
Chain of UniProt P46734 (P46734 whole entry, looked up): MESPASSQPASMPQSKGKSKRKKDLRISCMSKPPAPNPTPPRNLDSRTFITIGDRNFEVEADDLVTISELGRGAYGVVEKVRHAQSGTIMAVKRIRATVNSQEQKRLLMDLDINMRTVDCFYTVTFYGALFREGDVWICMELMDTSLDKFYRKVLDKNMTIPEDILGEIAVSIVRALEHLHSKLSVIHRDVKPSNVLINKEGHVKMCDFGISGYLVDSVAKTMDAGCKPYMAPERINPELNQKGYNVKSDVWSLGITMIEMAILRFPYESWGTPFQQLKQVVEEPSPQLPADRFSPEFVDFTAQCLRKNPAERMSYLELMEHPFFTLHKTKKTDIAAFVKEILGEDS
log2 fold change [1]: -0.04
log2 fold change [2]: -0.018
log2 fold change [3]: -0.14
log2 fold change [4]: -0.025
log2 fold change (entinostat): 0.068
log2 fold change (vorinostat): 0.02
log2 fold change (citarinostat): -0.126
log2 fold change (silmitasertib): -0.024
log2 fold change [5]: -0.188
log2 fold change [6]: -0.052
log2 fold change (entospletinib): 0.013

MICU2 (UniProt Q8IYU8)
Chain of UniProt Q8IYU8 (Q8IYU8 whole entry, looked up): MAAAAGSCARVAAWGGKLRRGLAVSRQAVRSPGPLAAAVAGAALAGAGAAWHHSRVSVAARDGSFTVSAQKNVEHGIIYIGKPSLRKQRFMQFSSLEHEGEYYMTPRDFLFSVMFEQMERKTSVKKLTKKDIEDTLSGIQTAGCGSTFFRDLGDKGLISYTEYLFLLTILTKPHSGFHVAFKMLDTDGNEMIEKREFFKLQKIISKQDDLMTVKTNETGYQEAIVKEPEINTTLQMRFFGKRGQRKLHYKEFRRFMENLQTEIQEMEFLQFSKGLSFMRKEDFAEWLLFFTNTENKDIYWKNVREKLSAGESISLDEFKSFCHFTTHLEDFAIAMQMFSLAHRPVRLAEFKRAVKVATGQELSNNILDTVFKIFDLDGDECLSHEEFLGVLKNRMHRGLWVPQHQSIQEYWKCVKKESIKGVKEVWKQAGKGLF
log2 fold change [1]: -0.095
log2 fold change [2]: -0.075
log2 fold change [3]: -0.121
log2 fold change [4]: -0.006
log2 fold change (entinostat): -0.014
log2 fold change (vorinostat): 0.073
log2 fold change (citarinostat): 0.042
log2 fold change (silmitasertib): 0.076
log2 fold change [5]: 0.04
log2 fold change [6]: -0.141
log2 fold change (entospletinib): 0.019

KNTC1 (UniProt P50748)
log2 fold change [1]: -0.037
log2 fold change [2]: -0.1
log2 fold change [3]: -0.193
log2 fold change [4]: -0.046
log2 fold change (entinostat): 0.049
log2 fold change (vorinostat): 0.029
log2 fold change (citarinostat): 0.037
log2 fold change (silmitasertib): 0.077
log2 fold change [5]: 0.013
log2 fold change [6]: -0.004
log2 fold change (entospletinib): 0

MIER1 isoform 12 (UniProt Q8N108)
log2 fold change [1]: -0.026
log2 fold change [2]: -0.03
log2 fold change [3]: -0.074
log2 fold change [4]: -0.025
log2 fold change (entinostat): 0.292 (active)
log2 fold change (vorinostat): 0.28 (active)
log2 fold change (citarinostat): 0.273 (active)
log2 fold change (silmitasertib): -0.017
log2 fold change [5]: -0.066
log2 fold change [6]: -0.061
log2 fold change (entospletinib): -0.002

LENG8 (UniProt Q96PV6)
log2 fold change [1]: -0.012
log2 fold change [2]: -0.075
log2 fold change [3]: 0.042
log2 fold change [4]: -0.198
log2 fold change (entinostat): 0.085
log2 fold change (vorinostat): 0.298
log2 fold change (citarinostat): 0
log2 fold change (silmitasertib): 0.09
log2 fold change [5]: -0.144
log2 fold change [6]: -0.091
log2 fold change (entospletinib): 0.131

MAPK14 isoform 2 (UniProt Q16539)
log2 fold change [1]: -0.052
log2 fold change [2]: 0.028
log2 fold change [3]: -0.192
log2 fold change [4]: -0.168
log2 fold change (entinostat): 0.016
log2 fold change (vorinostat): -0.055
log2 fold change (citarinostat): 0.085
log2 fold change (silmitasertib): 0.477
log2 fold change [5]: -0.004
log2 fold change [6]: 0.024
log2 fold change (entospletinib): -0.032

IPO9 (UniProt Q96P70)
log2 fold change [1]: 0.059
log2 fold change [2]: -0.072
log2 fold change [3]: -0.07
log2 fold change [4]: 0.003
log2 fold change (entinostat): 0.022
log2 fold change (vorinostat): 0.041
log2 fold change (citarinostat): 0.061
log2 fold change (silmitasertib): 0.164
log2 fold change [5]: 0.048
log2 fold change [6]: -0.035
log2 fold change (entospletinib): 0.037

MICOS13 (UniProt Q5XKP0)
log2 fold change [1]: -0.018
log2 fold change [2]: -0.023
log2 fold change [3]: -0.119
log2 fold change [4]: 0.029
log2 fold change (entinostat): 0.041
log2 fold change (vorinostat): 0.018
log2 fold change (citarinostat): 0.028
log2 fold change (silmitasertib): -0.02
log2 fold change [5]: -0.106
log2 fold change [6]: 0.025
log2 fold change (entospletinib): 0.049

IMMT isoform 2 (UniProt Q16891)
log2 fold change [1]: 0
log2 fold change [2]: -0.045
log2 fold change [3]: -0.044
log2 fold change [4]: -0.066
log2 fold change (entinostat): 0.039
log2 fold change (vorinostat): 0.159
log2 fold change (citarinostat): 0.042
log2 fold change (silmitasertib): -0.066
log2 fold change [5]: 0.064
log2 fold change [6]: 0.008
log2 fold change (entospletinib): -0.053

KCTD2 (UniProt Q14681)
Chain of UniProt Q14681 (Q14681 whole entry, looked up): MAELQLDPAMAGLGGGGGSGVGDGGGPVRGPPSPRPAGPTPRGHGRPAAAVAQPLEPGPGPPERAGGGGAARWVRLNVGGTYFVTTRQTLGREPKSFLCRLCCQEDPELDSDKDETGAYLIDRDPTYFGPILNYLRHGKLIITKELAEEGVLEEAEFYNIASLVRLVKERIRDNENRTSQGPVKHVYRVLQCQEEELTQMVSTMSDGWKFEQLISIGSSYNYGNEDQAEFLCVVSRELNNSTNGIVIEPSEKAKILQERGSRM
log2 fold change [1]: -0.524
log2 fold change [2]: -0.195
log2 fold change [3]: 0.032
log2 fold change [4]: -0.119
log2 fold change (entinostat): -0.35
log2 fold change (vorinostat): -0.543
log2 fold change (citarinostat): -0.274
log2 fold change (silmitasertib): 0.119
log2 fold change [5]: -0.121
log2 fold change [6]: -0.204
log2 fold change (entospletinib): 0.139

LAMP2 (UniProt P13473)
Chain of UniProt P13473 (P13473 whole entry, looked up): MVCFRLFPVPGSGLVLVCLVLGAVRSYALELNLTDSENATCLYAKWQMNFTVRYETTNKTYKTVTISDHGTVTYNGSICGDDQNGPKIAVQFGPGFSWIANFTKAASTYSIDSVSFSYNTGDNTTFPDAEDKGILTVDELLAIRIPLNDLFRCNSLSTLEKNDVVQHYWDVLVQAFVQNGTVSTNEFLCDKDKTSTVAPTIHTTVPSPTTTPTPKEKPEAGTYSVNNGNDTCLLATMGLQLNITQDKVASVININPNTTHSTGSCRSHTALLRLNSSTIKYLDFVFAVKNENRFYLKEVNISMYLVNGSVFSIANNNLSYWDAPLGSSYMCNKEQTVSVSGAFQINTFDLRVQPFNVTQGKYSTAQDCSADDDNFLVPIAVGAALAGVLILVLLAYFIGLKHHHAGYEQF
log2 fold change [1]: -0.013
log2 fold change [2]: 0.043
log2 fold change [3]: -0.122
log2 fold change [4]: 0.055
log2 fold change (entinostat): -0.045
log2 fold change (vorinostat): 0.083
log2 fold change (citarinostat): 0.158
log2 fold change (silmitasertib): 0.005
log2 fold change [5]: 0.065
log2 fold change [6]: -0.11
log2 fold change (entospletinib): 0.023

KIF11 (UniProt P52732)
log2 fold change [1]: -0.096
log2 fold change [2]: -0.075
log2 fold change [3]: -0.001
log2 fold change [4]: -0.067
log2 fold change (entinostat): 0.023
log2 fold change (vorinostat): 0.099
log2 fold change (citarinostat): -0.006
log2 fold change (silmitasertib): 0.147
log2 fold change [5]: 0.182
log2 fold change [6]: -0.044
log2 fold change (entospletinib): 0.058

MAGI1 (UniProt Q96QZ7)
log2 fold change [1]: -0.069
log2 fold change [2]: -0.042
log2 fold change [3]: 0.003
log2 fold change [4]: -0.022
log2 fold change (entinostat): 0.019
log2 fold change (vorinostat): 0.07
log2 fold change (citarinostat): 0.022
log2 fold change (silmitasertib): 0.125
log2 fold change [5]: 0.035
log2 fold change [6]: -0.081
log2 fold change (entospletinib): 0

KIFBP (UniProt Q96EK5)
Chain of UniProt Q96EK5 (Q96EK5 whole entry, looked up): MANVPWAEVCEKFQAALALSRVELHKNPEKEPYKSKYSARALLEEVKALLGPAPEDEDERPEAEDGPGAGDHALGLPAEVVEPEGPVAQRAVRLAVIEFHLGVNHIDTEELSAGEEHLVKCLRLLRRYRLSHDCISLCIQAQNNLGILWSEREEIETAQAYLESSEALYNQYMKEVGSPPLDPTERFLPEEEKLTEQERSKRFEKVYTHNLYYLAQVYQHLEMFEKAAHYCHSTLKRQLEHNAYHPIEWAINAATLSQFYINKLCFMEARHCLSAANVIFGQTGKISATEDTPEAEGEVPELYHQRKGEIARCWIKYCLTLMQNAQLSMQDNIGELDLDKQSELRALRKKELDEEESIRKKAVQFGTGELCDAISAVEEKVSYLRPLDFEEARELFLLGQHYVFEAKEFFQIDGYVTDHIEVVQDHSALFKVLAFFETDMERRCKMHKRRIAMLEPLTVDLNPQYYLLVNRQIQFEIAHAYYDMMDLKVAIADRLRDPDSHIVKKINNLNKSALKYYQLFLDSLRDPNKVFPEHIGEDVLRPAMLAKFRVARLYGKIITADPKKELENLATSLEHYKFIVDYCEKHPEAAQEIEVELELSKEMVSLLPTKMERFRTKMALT
log2 fold change [1]: 0.002
log2 fold change [2]: -0.166
log2 fold change [3]: -0.117
log2 fold change [4]: -0.091
log2 fold change (entinostat): 0.059
log2 fold change (vorinostat): 0.088
log2 fold change (citarinostat): 0.043
log2 fold change (silmitasertib): -0.02
log2 fold change [5]: 0.024
log2 fold change [6]: -0.056
log2 fold change (entospletinib): -0.098

LMBRD2 (UniProt Q68DH5)
log2 fold change [1]: 0.028
log2 fold change [2]: 0.044
log2 fold change [3]: 0.099
log2 fold change [4]: -0.025
log2 fold change (entinostat): -0.011
log2 fold change (vorinostat): -0.015
log2 fold change (citarinostat): 0.057
log2 fold change (silmitasertib): -0.049
log2 fold change [5]: -0.09
log2 fold change [6]: -0.005
log2 fold change (entospletinib): 0.024

LTN1 isoform 3 (UniProt O94822)
Chain of UniProt O94822 (O94822 whole entry, looked up): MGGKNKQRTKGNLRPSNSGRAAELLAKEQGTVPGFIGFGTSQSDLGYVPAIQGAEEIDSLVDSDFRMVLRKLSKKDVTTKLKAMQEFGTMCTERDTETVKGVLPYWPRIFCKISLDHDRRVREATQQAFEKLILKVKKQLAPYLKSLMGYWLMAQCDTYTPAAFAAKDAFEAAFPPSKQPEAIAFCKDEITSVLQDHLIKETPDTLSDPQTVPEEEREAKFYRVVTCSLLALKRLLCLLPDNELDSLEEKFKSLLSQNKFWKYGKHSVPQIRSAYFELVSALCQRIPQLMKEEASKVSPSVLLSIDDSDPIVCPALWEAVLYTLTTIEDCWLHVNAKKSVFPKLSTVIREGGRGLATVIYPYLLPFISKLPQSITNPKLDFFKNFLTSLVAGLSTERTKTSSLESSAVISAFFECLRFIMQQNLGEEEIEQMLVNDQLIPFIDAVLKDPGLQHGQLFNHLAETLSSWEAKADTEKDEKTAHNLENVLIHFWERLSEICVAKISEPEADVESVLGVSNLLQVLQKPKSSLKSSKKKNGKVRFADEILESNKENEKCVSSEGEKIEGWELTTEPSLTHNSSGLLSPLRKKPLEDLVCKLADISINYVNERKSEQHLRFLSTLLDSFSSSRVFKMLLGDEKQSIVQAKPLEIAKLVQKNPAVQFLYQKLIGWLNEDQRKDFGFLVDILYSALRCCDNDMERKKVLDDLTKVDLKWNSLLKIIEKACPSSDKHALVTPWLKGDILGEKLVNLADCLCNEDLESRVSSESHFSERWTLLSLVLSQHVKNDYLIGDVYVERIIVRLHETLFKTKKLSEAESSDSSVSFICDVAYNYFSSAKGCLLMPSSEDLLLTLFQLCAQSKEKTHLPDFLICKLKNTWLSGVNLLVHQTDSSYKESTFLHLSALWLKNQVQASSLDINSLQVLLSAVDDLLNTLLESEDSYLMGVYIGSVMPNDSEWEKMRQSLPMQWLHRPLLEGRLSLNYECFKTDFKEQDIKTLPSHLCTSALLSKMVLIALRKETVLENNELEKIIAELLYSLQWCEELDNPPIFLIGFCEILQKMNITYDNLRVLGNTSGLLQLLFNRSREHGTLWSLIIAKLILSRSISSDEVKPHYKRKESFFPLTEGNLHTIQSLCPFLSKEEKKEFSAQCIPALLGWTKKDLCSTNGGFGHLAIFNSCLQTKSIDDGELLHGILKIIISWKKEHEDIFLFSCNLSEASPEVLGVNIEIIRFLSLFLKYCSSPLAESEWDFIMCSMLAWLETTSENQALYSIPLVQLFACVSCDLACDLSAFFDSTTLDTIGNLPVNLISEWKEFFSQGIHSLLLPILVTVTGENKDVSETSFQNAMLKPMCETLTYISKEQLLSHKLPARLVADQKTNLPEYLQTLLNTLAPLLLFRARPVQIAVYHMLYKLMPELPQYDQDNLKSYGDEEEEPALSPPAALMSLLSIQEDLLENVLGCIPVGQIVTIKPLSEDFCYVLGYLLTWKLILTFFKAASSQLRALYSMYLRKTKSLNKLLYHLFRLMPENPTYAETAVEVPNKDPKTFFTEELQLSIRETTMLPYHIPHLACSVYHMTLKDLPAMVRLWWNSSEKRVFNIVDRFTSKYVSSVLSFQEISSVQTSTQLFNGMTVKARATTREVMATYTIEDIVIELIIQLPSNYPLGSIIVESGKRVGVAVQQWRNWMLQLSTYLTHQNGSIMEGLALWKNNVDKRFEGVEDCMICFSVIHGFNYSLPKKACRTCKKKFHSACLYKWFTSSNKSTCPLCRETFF
log2 fold change [1]: 0.024
log2 fold change [2]: -0.079
log2 fold change [3]: -0.125
log2 fold change [4]: -0.09
log2 fold change (entinostat): 0.056
log2 fold change (vorinostat): 0.148
log2 fold change (citarinostat): 0.048
log2 fold change (silmitasertib): 0.035
log2 fold change [5]: 0.037
log2 fold change [6]: -0.045
log2 fold change (entospletinib): -0.001

LMNB2 (UniProt Q03252)
log2 fold change [1]: 0.079
log2 fold change [2]: -0.077
log2 fold change [3]: 0.068
log2 fold change [4]: -0.09
log2 fold change (entinostat): -0.006
log2 fold change (vorinostat): -0.047
log2 fold change (citarinostat): 0.015
log2 fold change (silmitasertib): 0.018
log2 fold change [5]: -0.101
log2 fold change [6]: -0.07
log2 fold change (entospletinib): -0.082

KDM3B (UniProt Q7LBC6)
log2 fold change [1]: -0.051
log2 fold change [2]: -0.033
log2 fold change [3]: -0.114
log2 fold change [4]: -0.088
log2 fold change (entinostat): 0.027
log2 fold change (vorinostat): 0.069
log2 fold change (citarinostat): 0.098
log2 fold change (silmitasertib): 0.056
log2 fold change [5]: -0.064
log2 fold change [6]: -0.023
log2 fold change (entospletinib): -0.027

MDN1 (UniProt Q9NU22)
log2 fold change [1]: -0.002
log2 fold change [2]: -0.087
log2 fold change [3]: -0.138
log2 fold change [4]: -0.058
log2 fold change (entinostat): 0.112
log2 fold change (vorinostat): 0.098
log2 fold change (citarinostat): 0.075
log2 fold change (silmitasertib): -0.037
log2 fold change [5]: -0.032
log2 fold change [6]: 0.082
log2 fold change (entospletinib): -0.123
